Active and inactive are the calls of the source.
Legend:
[1] = system: Human papillomavirus type 1a protein E7 (residues 44-93); assay: HPV1a E7 fragment binders on microarrays, primary screen, biochemical, small-molecule microarray, residues 44-93, 635 nm fluorescence (AID 1108); details: small-molecule microarray binding, fluorescence 635 nm; higher = more signal;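 also: E7 fragment applied at 1 µg/mL in TBST for 1 h at 4 C; score combines spot fluorescence with its signal to noise ratio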
[2] = modulators of HCV replicon luciferase signal, primary screen, HCV replication inhibitor project, Huh7 cells, luciferase reporter (AID 1109); details: 48 h, higher = more signal;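 also: huh7 hepatoma cells harbouring a luciferase neomycin HCV replicon reporter; luciferase luminescence as measure of HCV replicon replication; test concentration not given here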
[3] = target: Left-right determination factor 2 (Homo sapiens) (UniProt O00292); assay: LEFTY2 binders on small-molecule microarrays, primary screen, biochemical, small-molecule microarray, 635 nm fluorescence scan (AID 1110); details: LEFTY2 binding, higher = more signal
Chain of Left-right determination factor 2 (Homo sapiens) (O00292 whole entry, looked up): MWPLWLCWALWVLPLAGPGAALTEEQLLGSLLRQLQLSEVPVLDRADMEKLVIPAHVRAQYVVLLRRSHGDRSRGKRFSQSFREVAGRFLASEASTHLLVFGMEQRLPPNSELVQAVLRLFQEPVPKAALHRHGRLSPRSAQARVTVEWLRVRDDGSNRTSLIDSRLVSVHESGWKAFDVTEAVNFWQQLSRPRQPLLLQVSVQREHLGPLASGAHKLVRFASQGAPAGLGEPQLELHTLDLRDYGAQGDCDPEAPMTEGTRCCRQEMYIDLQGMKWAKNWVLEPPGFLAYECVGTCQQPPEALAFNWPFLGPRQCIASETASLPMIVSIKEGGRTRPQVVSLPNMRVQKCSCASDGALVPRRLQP

[4] = target: Calmodulin-1 (Homo sapiens) (UniProt P0DP23); assay: CALM1 binders on microarrays, EGTA buffer, profiling panel, biochemical, small-molecule microarray, Cy5-labelled CALM1 (AID 1111); details: Cy5-CALM1 binding fluorescence, higher = more signal;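 also: labelled calmodulin applied in Tris saline Tween buffer holding calcium plus EGTA and DTT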
[5] = target: Calmodulin-1 (Homo sapiens) (UniProt P0DP23); assay: calcium-bound CALM1 binders on microarrays, profiling panel, artefact control for SMM control-protein annotation, biochemical, small-molecule microarray, Cy5-labelled CALM1, plus calcium (AID 1112); details: Cy5-CALM1 binding fluorescence, higher = more signal;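 also: score merges spot fluorescence with signal to noise from triplicate slides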
[6] = small-molecule microarray binders of probe aWnt5a, primary screen, biochemical, biotinylated probe, 635/667 nm fluorescence (AID 1113); details: higher = more signal;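 also: score merges 667 nm fluorescence intensity with signal-to-noise per printed feature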
[7] = small-molecule microarray binders of probe aShh, primary screen, biochemical, biotinylated probe, 635/667 nm fluorescence (AID 1114); details: higher = more signal;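 also: probe is biotin-labelled aShh protein from a stem cell growth factor screen; measures binding of labelled protein to compounds printed on the slide; score merges feature fluorescence at 667 nm with signal-to-noise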
[8] = small-molecule microarray binders of probe aNog, primary screen, biochemical, biotinylated probe, 635/667 nm fluorescence (AID 1115); details: higher = more signal;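 also: probe is biotinylated aNog protein used at 0.15 µg/mL for 1 h at 4 C; z-score combines 667 nm fluorescence of each spot with its signal to noise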
[9] = target: Torsin-1A-interacting protein 1 (Homo sapiens) (UniProt Q5JTV8); assay: LAP1 binders from COS7 cell lysate, primary screen, small-molecule microarray, 635/667 nm fluorescence (AID 1116); details: COS7-hLAP1 lysate binding, 635 nm fluorescence, higher = more signal
Chain of Torsin-1A-interacting protein 1 (Homo sapiens) (Q5JTV8 whole entry, looked up): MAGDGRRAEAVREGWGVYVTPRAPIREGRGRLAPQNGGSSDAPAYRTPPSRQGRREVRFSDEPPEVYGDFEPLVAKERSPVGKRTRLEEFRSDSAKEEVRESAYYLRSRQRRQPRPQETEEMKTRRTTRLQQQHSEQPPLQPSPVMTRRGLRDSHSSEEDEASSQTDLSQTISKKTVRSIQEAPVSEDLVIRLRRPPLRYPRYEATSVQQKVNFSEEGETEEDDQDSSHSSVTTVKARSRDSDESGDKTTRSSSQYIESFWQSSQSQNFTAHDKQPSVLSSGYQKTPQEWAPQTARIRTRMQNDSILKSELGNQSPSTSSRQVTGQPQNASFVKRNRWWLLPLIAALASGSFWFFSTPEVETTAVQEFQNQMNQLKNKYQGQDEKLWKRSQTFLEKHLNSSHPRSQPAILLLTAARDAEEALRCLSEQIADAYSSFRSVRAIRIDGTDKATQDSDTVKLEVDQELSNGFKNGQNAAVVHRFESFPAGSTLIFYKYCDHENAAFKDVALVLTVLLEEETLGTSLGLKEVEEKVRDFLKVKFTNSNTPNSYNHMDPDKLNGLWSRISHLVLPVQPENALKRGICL

[10] = target: Alpha-bungarotoxin (Bungarus multicinctus) (UniProt P60615); assay: alpha-bungarotoxin binders on microarray, profiling panel, artefact control for SMM control protein annotation, biochemical, small-molecule microarray, Alexa647 label, 635/667 nm fluorescence (AID 1117); details: alpha-BTX-A647 binding fluorescence, higher = more signal
Chain of Alpha-bungarotoxin (Bungarus multicinctus) (P60615 whole entry, looked up): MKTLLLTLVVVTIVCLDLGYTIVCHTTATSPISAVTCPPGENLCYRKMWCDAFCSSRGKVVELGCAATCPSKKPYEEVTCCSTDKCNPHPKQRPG

Albumin (Bos taurus) = Albumin (Bos taurus) (UniProt P02769); assay: bovine serum albumin binders on microarray, profiling panel, artefact control for SMM control protein annotation, biochemical, small-molecule microarray, Alexa647 label, 635/667 nm fluorescence (AID 1118); details: BSA-A647 binding, fluorescence 635 nm, higher = more signal;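 also: score merges 667 nm emission intensity and signal-to-noise per printed compound spot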
Chain of Albumin (Bos taurus) (P02769 whole entry, looked up): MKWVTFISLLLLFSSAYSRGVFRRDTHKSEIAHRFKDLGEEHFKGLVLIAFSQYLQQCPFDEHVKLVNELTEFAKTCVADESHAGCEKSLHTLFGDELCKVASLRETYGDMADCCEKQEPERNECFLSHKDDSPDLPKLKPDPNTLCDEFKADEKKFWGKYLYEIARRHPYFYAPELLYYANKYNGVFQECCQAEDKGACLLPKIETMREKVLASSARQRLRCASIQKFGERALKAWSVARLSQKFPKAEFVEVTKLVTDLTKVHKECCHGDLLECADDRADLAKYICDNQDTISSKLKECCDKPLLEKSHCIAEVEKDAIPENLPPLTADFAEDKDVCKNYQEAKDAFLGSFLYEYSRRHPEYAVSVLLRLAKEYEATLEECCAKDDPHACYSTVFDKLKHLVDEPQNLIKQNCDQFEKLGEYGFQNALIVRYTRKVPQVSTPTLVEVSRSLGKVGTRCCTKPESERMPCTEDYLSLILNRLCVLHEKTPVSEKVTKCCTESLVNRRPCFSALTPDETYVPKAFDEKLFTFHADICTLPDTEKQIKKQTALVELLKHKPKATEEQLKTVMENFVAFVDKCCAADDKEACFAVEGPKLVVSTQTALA

[11] = small-molecule microarray binders of probe aXIP, primary screen, biochemical, NeuroSMM set, 635/667 nm fluorescence (AID 1119); details: higher = more signal, called active from +8 up or from −8 down;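 also: probe is the protein aXip251-270 applied at 1 µg/mL to compound-printed slides; binding of probe to printed compounds measured as 667 nm fluorescence plus signal to noise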
[12] = small-molecule binders of probe aNOTCH3, primary screen, biochemical, small-molecule microarray, 635/667 nm fluorescence (AID 1120); details: higher = more signal;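 also: probe is a biotin-tagged antibody raised against NOTCH3 rather than NOTCH3 protein; score merges spot fluorescence near 667 nm with spot signal to noise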
[13] = small-molecule binders of probe aNOTCH2, primary screen, biochemical, small-molecule microarray, 635/667 nm fluorescence (AID 1121); details: higher = more signal;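 also: score merges feature fluorescence read at 667 nm with its signal to noise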
[14] = target: Carbonic anhydrase 2 (Homo sapiens) (UniProt P00918); assay: CAII small-molecule binders, profiling panel, biochemical, small-molecule microarray, Alexa647-labelled CAII (AID 1122); details: CAII-A647 binding fluorescence, higher = more signal
[15] = COS7 lysate on small-molecule microarray, probe aHis, 635 nm (AID 1123); details: COS7 cell lysate, fluorescence, higher = more signal;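 also: z-score combines 667nm fluorescence intensity with signal-to-noise per printed compound spot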
[16] = compound binding in COS7 lysate, probe aLAP1, primary screen, cell lysate, small-molecule microarray (AID 1124); details: probe aLAP1, fluorescence, higher = more signal;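 also: lysate comes from COS7 cells expressing LAP1 and is applied at 0.3 µg/mL; score merges spot fluorescence near 667 nm with signal-to-noise over triplicate slides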
Sam68 (KHDRBS1) = assay: Sam68 small-molecule binders, primary screen, biochemical, small-molecule microarray, 635 nm fluorescence (AID 1125); details: small-molecule microarray binding, higher = more signal;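 also: score merges 667 nm channel intensity with signal to noise over triplicate slides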
[17] = system: Chordin-like protein 2 (CHRDL2); assay: CHRDL2 small-molecule binders, primary screen, biochemical, small-molecule microarray, 635 nm fluorescence (AID 1126); details: small-molecule microarray binding, fluorescence 635 nm; higher = more signal;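 also: printed compound slides probed with Chrdl2 protein at 4 µg/mL for 1 h at 4 C; score merges 667 nm emission intensity with signal to noise over three replicate slides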
[18] = target: Concanavalin-A (Canavalia ensiformis) (UniProt P02866); assay: ConA small-molecule binders, primary screen, artefact control for SMM control protein annotation, biochemical, small-molecule microarray, Alexa647 label, 635 nm (AID 1127); details: ConA-A647 binding fluorescence, higher = more signal;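 also: z combines 667 nm emission intensity with signal-to-noise across three replicate slides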
Chain of Concanavalin-A (Canavalia ensiformis) (P02866 whole entry, looked up): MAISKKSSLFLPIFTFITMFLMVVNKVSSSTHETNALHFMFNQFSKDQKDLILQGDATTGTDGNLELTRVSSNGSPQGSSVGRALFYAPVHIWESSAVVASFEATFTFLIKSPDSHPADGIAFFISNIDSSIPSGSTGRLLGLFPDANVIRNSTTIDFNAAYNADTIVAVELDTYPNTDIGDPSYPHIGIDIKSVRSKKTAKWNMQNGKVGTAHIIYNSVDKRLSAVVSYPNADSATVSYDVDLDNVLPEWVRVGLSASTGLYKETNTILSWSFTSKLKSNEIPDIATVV

Structure (SMILES)	composite z-score [1]	z-score [2]	composite z-score [3]	composite z-score [4]	composite z-score [5]	composite z-score [6]	composite z-score [7]	composite z-score [8]	composite z-score [9]	composite z-score [10]	composite z-score (Albumin (Bos taurus))	composite Z-score [11]	composite z-score [12]	composite z-score [13]	composite z-score [14]	composite z-score [15]	composite z-score [16]	composite z-score (Sam68 (KHDRBS1))	composite z-score [17]	composite z-score [18]
COC(=O)c1c(CC[C@@H](CO)NC(=O)N[C@@H](C)Cn2cc(-c3ccccn3)nn2)oc(C(C)=O)c1C(=O)OC	0.683	0.51	0.328	-0.063	-1.06	-0.0981	0.123	-0.0926	0.237	-0.715	-0.373	0.615 (inactive)	0.11	-0.0995	0.708	0.267	-0.555	0.871	0.204	0.743
Cc1ccc(S[C@]2(C(=O)O)CC(=O)N(C3CCCCC3)[C@@H]2c2ccc(CO)cc2I)cc1	1.35	-0.298	-0.326	1.79	0.63	-0.113	0.351	1.06	1.4	0.763	0.905	0.258 (inactive)	0.175	-0.013	0.331	2.84	1.01	1.29	-0.565	1.02
COC(=O)[C@@]1(Cc2ccc(F)cc2)[C@H]2c3cc(C(=O)N(C)C)n(Cc4ccc(OC(F)(F)F)cc4)c3C[C@H]2CN1C(=O)c1ccccc1	0.841	0.167	0.242	0.11	-0.191	-0.0758	0.442	0.0924	-0.147	0.414	0.239	-0.249 (inactive)	0.11	-0.078	0.0217	0.398	0.0642	-0.0367	-0.0356	0.296
COC(=O)C1=CC(CCCO)=CC(c2cccs2)N(C)C=C1C(=O)OC (stereo not given)	0.0867	-1.31	-0.876	0.127	0.618	-0.0981	-0.165	-0.0879	0.044	0.498	0.445	0.156 (inactive)	-0.0879	-0.115	0.869	1.17	-0.371	-0.213	-0.44	0.34
CCOC(=O)C[C@H]1[C@H](OC(=O)Cc2ccc3c(c2)OCO3)[C@@H](NC(=O)c2ccc3ccccc3n2)c2cc(OCCCO)ccc2N1C(=O)c1ccc2ccccc2n1	0.0977	-1.63	0.464	0.509	-0.0205	-0.0512	0.0048	-0.115	0.0995	0.406	0.208	-0.0069 (inactive)	-0.0646	-0.135	0.371	0.986	0.171	0.796	0.0741	1.07
COCC(=C=CC[C@H](O)c1ccc(OCCO)cc1)CCO	0.364	-0.794	0.774	-0.31	-0.618	-0.0239	-0.138	-0.0898	1.6	-0.829	-0.173	-0.321 (inactive)	-0.0298	0.0312	0.736	0.368	0.342	0.763	0.262	-0.155
CCOC(=O)C[C@H]1[C@H](OC(=O)c2ccc(C(=O)c3ccccc3)cc2)[C@@H](NC(=O)c2ccc3ccccc3n2)c2cc(OCCCO)ccc2N1C(=O)Cc1ccc(OC)cc1	0.947	0.361	0.471	1.08	0.0823	-0.202	0.0115	-0.259	-0.0179	-0.0434	0.567	-0.201 (inactive)	0.0779	-0.153	-0.175	0.759	-0.263	0.627	-0.384	0.93
Cc1ccc(S[C@]2(C(=O)NCC(F)(F)F)CC(=O)N(Cc3cc(C(F)(F)F)cc(C(F)(F)F)c3)[C@@H]2c2ccc(CO)cc2)cc1	-0.109	-0.099	-0.968	-0.392	0.159	-0.25	-0.356	0.162	-0.851	-0.633	-0.658	-0.0775 (inactive)	-0.229	-0.164	0.802	-0.551	-0.238	-0.36	-1.19	-0.183
COC(=O)[C@@H]1N=C(c2ccc(OCCCO)cc2)O[C@@H]1c1ccccc1	-1.38	-1.94	-1.55	-0.494	-0.294	-0.152	-0.0709	-0.59	-0.992	-0.213	0.258	0.536 (inactive)	-0.206	-0.104	0.7	0.387	-0.342	-0.826	-1.89	-0.324
C=CCNC(=O)[C@@H]1[C@H]2C(=O)O[C@H](c3ccccc3)[C@H](c3ccccc3)N2[C@H](c2ccccc2OCCO)[C@@]12C(=O)N(C(=O)OCCOC)c1ccc(C#CC3(O)CCCCCC3)cc12	1.23	-2.27	0.694	0.66	0.212	-0.0566	-0.0035	-0.0224	1.35	0.859	0.351	0.0141 (inactive)	0.11	-0.0708	0.354	2.15	0.618	1.29	0.755	1.07
NCCCCCNC(=O)[C@H]1C[C@H]2C(=O)N3CCC[C@H]3C(=O)N2[C@H]1c1cccc(OCCO)c1	1.32	0.5	-0.397	1.35	0.684	0.0375	0.14	-0.403	1.17	1.24	0.729	0.325 (inactive)	0.185	0.0305	0.705	1.59	0.466	0.967	0.18	0.894
CN(C)C(=O)[C@@]1(Cc2ccccc2)N=C(c2ccc(OCCCO)cc2)O[C@H]1c1ccccc1	0.508	-1.76	-0.469	1.58	0.972	0.217	0.0654	-0.332	1.44	0.907	0.637	0.684 (inactive)	0.738	0.314	0.617	2.69	0.973	0.983	-0.682	0.931

— PubChem BioAssay
